# VACV mCherry inh = inhibitors of vaccinia virus infection (mCherry reporter signal). Potency, µM (titrated, usually from 36.5 µM), for the others: top-dose activity change, negative = inhibition, hits mostly inhibitors. AID 720579. Vaccinia virus mCherry reporter infection, fluorescence. 0.63% of 310,000 active; calls by dose curve; tested in A549 cells; also: potency is read from the fitted curve at half-maximal effect; nearly all actives have a fitted effect of over 35% in size
# HCMV antiviral = blocks human cytomegalovirus replication; HFF cells, HCMV-luciferase reporter, 72 h; stronger effect = lower value; activity change, negative = inhibition, % at 57.5 µM; 4.5% of 410,000 active; AID 1259415; in the data active = activity change below about -60%; inconclusive = no clear call, values can overlap the other calls; inactive = above about -39%
#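 Inhibition of viral replication was scored as loss of reporter luminescence in HFFs infected with HCMV-luciferase (MOI 1 PFU/cell) for 72 h; compounds tested at 2 doses, normalized to buffer and Salinomycin controls.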
# Vaccinia Venus = inhibitors of vaccinia virus (Venus reporter); AID 720580; Potency, µM (titrated, usually from 36.5 µM), for the others: at the highest dose activity change, negative = inhibition, usual class: inhibitors; Vaccinia virus Venus reporter expression, fluorescence; 0.46% of 330,000 active; calls by dose curve; tested in A549 cells; also: potency is read from the fitted curve at half-maximal effect; nearly all actives have a fitted effect of over 30% in size
# MARV entry inh = Marburg virus entry inhibition | Marburg virus pseudotyped entry inhibition, cell reporter | Potency, µM (titrated, usually from 37.8 µM), inactives show at the highest dose activity change, negative = inhibition, hits mostly inhibitors | 1.8% of 300,000 active | AID 540276; calls by dose curve; tested in HEK293 cells; also: potency is read from the fitted curve at half-maximal effect
# LASV entry inh = Lassa virus entry inhibition | Lassa virus pseudotype entry inhibition, cell reporter | Potency, µM (series often up to 37.9 µM), for the others: top-dose activity change, negative = inhibition, most hits filed as inhibitors | 1.2% of 300,000 active; calls by dose curve; tested in HEK293 cells; also: potency is read from the fitted curve at half-maximal effect; nearly all actives have a fitted effect of over 50% in size
# FMDV inh = antivirals against foot and mouth disease virus; FMDV antiviral cell-based qHTS; AID 1159524; Potency, µM (top dose mostly 57.9 µM), inactives show at the top dose activity change, negative = inhibition, hits mostly inhibitors; 1.2% of 410,000 active; calls by dose curve; tested in HEK293T cells; also: read-out not given here; potency is read from the fitted curve at half-maximal effect; nearly all actives have a fitted effect of over 45% in size
# * hit, by the source's call; i = inactive; ? = inconclusive; nt = not tested or not shown; [ ] = another dose, or the depositor's remark. An excerpt weighted towards active compounds, which were near 6.5% of everything screened. % is scaled to controls: 0 for no effect and ±100 for the full control effect.
SMILES,VACV mCherry inh,HCMV antiviral,Vaccinia Venus,MARV entry inh,LASV entry inh,FMDV inh
Cc1ccc(S(=O)(=O)N2CCC(=O)N(CCOCc3cccc(F)c3)CC2)cc1,-9%,-7,-19%,24%,?,-15%
CCCCN=C1NN=C(c2ccc(C)c(C)c2)CS1,-12%,64,-8%,?,-26%,38%
O=[N+]([O-])c1ccc2c(c1)C(N1CCN(CCO)CC1)Cc1ccc(F)cc1S2 (stereo unspecified),i,9,-16%,nt,nt,-14%
Cc1noc(C)c1CSc1ccccc1C(=O)N1CCN(c2ccccc2)CC1,-18%,-7,-11%,-13%,10µM*,?
COc1cccc(C(=O)N2CCCC(c3nc(-c4cccs4)no3)C2)c1 (stereo unspecified),nt,-103*,nt,2%,-10%,-2%
CC(C)Oc1ccc(Nc2cc3[nH]c(-c4cccc(F)c4)cc3cn2)cc1,nt,-30,nt,nt,nt,nt
COc1ccc(Nc2ncnc3c2cnn3Cc2ccc(C)cc2)cc1,?,-39,-22%,?,?,28µM*
CCOc1ccc(Nc2nc3ccccc3n3c(CC)nnc23)cc1,-11%,0,-11%,-22%[46.1 µM],11%[46.1 µM],-5%
CCSc1nc2ccccc2n1C(=O)/C=C\c1ccc(OC)c(OC)c1,13µM*,-98*,?,13µM*,?,13µM*
CCCOc1ccc(-c2nc(C#N)c(N3CCN(C)CC3)o2)cc1,nt,-2,-14%,-3%,6%,-15%
COc1cc2c(c(O)c1OC)-c1c(cc(OC)c(OC)c1OC)C[C@@H](C)[C@@H](C)C2,?,-60*,-13%,nt,nt,-26%
CC(=O)Nc1ccc(S(=O)(=O)NC(C)C(=O)NCC(c2ccco2)N2CCCCC2)cc1 (stereo unspecified),nt,0,nt,nt,nt,0%
COc1ccccc1C=NNc1ccc([N+](=O)[O-])cn1,-15%,20,-1%,0%,17%,2%
COc1cc(OC)cc(C(=O)N(Cc2ccco2)Cc2cccs2)c1,-10%,nt,-21%,nt,nt,nt
CCOc1ccc(-c2nc(C#N)c(N3CCCCCC3)o2)cc1,-4%,-70*,8%,nt,nt,-25%
N#C/C(=C\c1ccncc1)C(=O)Nc1ccc(C(=O)O)cc1,nt,-99*,nt,nt,nt,-15%
Nc1ncncc1-c1ccc2ccccc2c1,i,-75*,-14%,nt,nt,-18%
COc1ccc(CC(C)CC(=O)NCCc2ccc(OC)c(OC)c2)cc1 (stereo unspecified),nt,-61*,nt,nt,nt,-6%
c1ccc(-c2ccccc2OCCN2CCCC2)cc1,i,6,-3%,?,-28%[46.1 µM],-2%
COc1cc(/C=C/c2[nH]c(=O)[nH]c(=O)c2[N+](=O)[O-])cc([N+](=O)[O-])c1O,nt,4,nt,nt,nt,-19%
CC(=O)N1CCN(Cc2nc3cc(NC(=O)COc4cccc(C)c4)ccc3n2C)CC1,?,-63*,-9%,?,-23%[46.1 µM],?
CS(=O)(=O)N1CCc2cc(-c3csc(NC(=O)C(c4ccccc4)c4ccccc4)n3)ccc21,-28%,-16,-23%,-20%,-22%,nt
Cc1ccc(S(=O)(=O)Cc2cc(F)c([N+](=O)[O-])cc2[N+](=O)[O-])cc1,2.8µM*,nt,?,?,-21%[46.1 µM],-41%
NS(=O)(=O)c1ccc(CCNC(=S)Nc2ccc(F)cc2)cc1,-21%,-61*,-9%,-8%[46.1 µM],2%[46.1 µM],-7%
CCC(C)NC(=O)CSc1nnc(-c2ccc(C)cc2)c(-c2ccc(C)cc2)n1 (stereo unspecified),-14%,-3,-7%,nt,-14%[46.1 µM],-27%
SMILES,VACV mCherry inh,HCMV antiviral,Vaccinia Venus,MARV entry inh,LASV entry inh,FMDV inh
Cc1cccc2c1-c1sc(C(=O)NCCCN3CCN(c4ccccc4F)CC3)cc1CO2,-14%,-108*,-23%,11µM*,nt,?
CCCN1C(C(=O)c2ccccc2)=C(OC(=O)C(C)(C)C)c2ccccc2S1(=O)=O,?,-89*,?,-27%[46.1 µM],?,-15%
COc1ccc(-c2cc(C(=O)N3CCN(c4ccccc4)CC3)c3ccccc3n2)cc1OC,nt,133,5%,?,4.5µM*,-8%
O=C(Cc1ccc(Cl)cc1)NO,-23%,nt,-11%,nt,nt,nt
CCc1ccccc1NC(=O)Cn1c(C(=O)OC)cc2oc(C)cc21,-8%,-3,-6%,-24%[46.1 µM],nt,-1%
CC(C)CO/N=C1\C[C@@H](O)[C@@H](O)[C@@H]2[C@@H]3C(=O)N(C[C@@H]4CCCO4)C(=O)[C@@H]3CC[C@H]12,nt,nt,nt,10%[14.2 µM],nt,nt
CCOc1cc(C2CC(=O)Nc3c2c(=O)nc(SCc2cccc(Cl)c2)n3C)ccc1O (stereo unspecified),-12%,5,-9%,2%[46.1 µM],-1%[46.1 µM],0%
O=C(Cc1ccccc1)NCCc1csc2nc(-c3ccc(Cl)cc3)nn12,-14%,-12,-20%,nt,-6%[46.1 µM],?
COc1ccc2[nH]cc(CCNC(C)=O)c2c1,-2%,-2,-16%,?,0%,-19%
COc1cc(OC)cc(-n2c(=O)c3sccc3n(Cc3ccc(F)cc3)c2=O)c1,-5%,-4,-5%,-27%[46.1 µM],2%[46.1 µM],-23%
C[C@H]1CN([C@@H](C)CO)C(=O)c2cccc(NC(=O)C3CC3)c2O[C@H]1CN(C)Cc1ccc(C(F)(F)F)cc1,-14%,-88*,-11%,nt,nt,22%
COc1ccc(Br)cc1/C=C/C(=O)c1ccc(NC(C)=O)cc1,4.5µM*,-98*,5.6µM*,?,4µM*,10µM*
OC[C@@H](O)COc1cccc2ccccc12,nt,nt,nt,nt,nt,6%
CCCN1C(C(=O)c2ccccc2)=C(OC(=O)COc2ccc(C)cc2)c2ccccc2S1(=O)=O,?,-91*,?,?,?,0%
CC(=O)Nc1cnn(Cc2ccc(Br)cc2)c1,nt,22,nt,12%,2%,-17%
Oc1ccc(C[C@H]2NCCc3cc(O)c(O)cc32)cc1O,-12%,11,-11%,2.8µM*,?,3%
COc1ccc(C(=O)CN2CCN(S(=O)(=O)c3ccc(C(C)C)cc3)CC2)cc1,-13%,10,-3%,nt,-18%[46.1 µM],?
O=C(C1CCN(Cc2ccccc2O)CC1)N1CCN(Cc2ccc3c(c2)OCO3)CC1,i,-65*,-5%,?,2%,-21%
CCOC(=O)[C@]12Cc3cc(C)ccc3[C@H]1N(CCC(=O)OC)C(=O)c1ccccc12,?,-110*,?,nt,nt,14µM*
